From PubChem
TDP1 cell noCPT = qHTS for Inhibitors of human tyrosyl-DNA phosphodiesterase 1 (TDP1): qHTS in cells in absence of CPT. DT40 Tdp1-/- hTDP1 cells, no CPT, ATP luminescence, 48 h. hit rate 15% among 420,000. AID 686978, 2013. Potency, µM (highest dose often 46.2 µM), without a hit: top-dose activity change, negative = growth inhibition, hits mostly inhibitors; also: nearly all actives have a fitted effect of over 55% in size
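Growth kinetics read by CellTiter-Glo luminescence after ≥48 hr at 37 °C. Cells: DT40 Tdp1-/- stably carrying human TDP1, 400 per well, compound exposure in the absence of CPT (DMSO vehicle).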
HT1080-NT tox = kills 2HG-producing HT-1080-NT fibrosarcoma cells; HT-1080-NT fibrosarcoma viability, CellTiter-Glo ATP luminescence, 48 h; Potency, µM (titrated, usually from 46.1 µM), for inactives: top-dose activity, negative = less viability, most hits filed as cytotoxic; hit rate 1.6% among 360,000; AID 686970;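 also: NT is the 2HG producing partner of a matched IDH1 knockdown line; 0% = DMSO-treated cells and -100% = media-only wells without cells; nearly all actives have a fitted effect of over 55% in size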
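Viability by CellTiter-Glo luminescence after 48 h compound exposure at 37C of HT-1080-NT cells (750/well, RPMI, 5% FBS). % activity scaled between DMSO wells and medium-only wells, then curve-fitted and categorized by curve class.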
DT40 TDP1 CPT = growth inhibition of DT40 Tdp1-/-;hTDP1 cells with camptothecin (screen for TDP1 inhibitors); chicken DT40 Tdp1-/-;hTDP1 cells + 20 nM CPT, ATP luminescence, 48 h; Potency, µM (top dose mostly 46.2 µM), without a hit: at the highest dose activity change, negative = growth inhibition, most hits filed as inhibitors; hit rate 12% among 420,000; AID 686979; also: nearly all actives have a fitted effect of over 55% in size
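Cell growth measured by CellTiter-Glo luminescence after a minimum 48 h, 37 C compound exposure with 20 nM CPT in Tdp1-knockout DT40 cells stably expressing hTDP1, seeded 400/well; qHTS titration format.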
HT1080 IDH1KD tx = toxicity to HT-1080 IDH1 knockdown cells (counter line) | HT-1080 IDH1 knockdown viability, ATP luminescence, 48 h | Potency, µM (top dose mostly 46.1 µM), without a hit: at the top dose activity, negative = toxicity, most hits filed as cytotoxic | hit rate 2% among 360,000 | AID 686971;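 also: 0% = DMSO wells and -100% = cell-free medium wells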
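Luminescent ATP read-out (CellTiter-Glo, 10 min at room temperature) after 48 h compound exposure at 37 °C gave viability of IDH1-knockdown HT-1080 cells. Activity was normalised to DMSO and cell-free wells, then fitted as concentration-response curves.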
KB-3-1 tox = kills parental KB-3-1 adenocarcinoma cells | hit rate 1.4% among 400,000 | Potency, µM (series often up to 46.1 µM), actives largely listed as cytotoxic | KB-3-1 viability, CellTiter-Glo ATP luminescence, 72 h; also: nearly all actives have a fitted effect of over 60% in size
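Viability of parental KB-3-1 cells, measured by CellTiter-Glo luminescence, followed a 72 h incubation at 37 °C with pinned compounds in phenol-red-free DMEM containing 10% FBS.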
KB-V1 cytotox = KB-V1 MDR subline cytotoxicity | KB-V1 MDR cells viability, CellTiter-Glo, 72 h | AID 1347076 | hit rate 3.4% among 400,000 | Potency, µM (titrated, usually from 46.1 µM), usual class: cytotoxic; also: nearly all actives have a fitted effect of over 60% in size
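Potencies derive from concentration-effect curves fitted to normalized luminescence (CellTiter-Glo) of KB-V1 cells treated for 72 h at 37 degrees C in phenol-red-free DMEM containing 10% FBS.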
Starred values were filed as active, the others as inactive; i = inactive; ? = inconclusive; / = no result given; [ ] = another dose, or the depositor's remark. In the library only some 19% were active in any assay of this set; here they are far more common. Calls follow the shape of the dose curve; as a rule, active = well fitted curve in the direction sought with a large enough effect; inconclusive = small, poorly fitted or top-dose-only effect, or another doubt; inactive = no such curve, though single readings can be large; an effect the other way counts as inactive or inconclusive. Unless noted, % is scaled to controls: 0 for no effect and ±100 for the full control effect; potency is read from the fitted curve at half-maximal effect.

SMILES	TDP1 cell noCPT	HT1080-NT tox	DT40 TDP1 CPT	HT1080 IDH1KD tx	KB-3-1 tox	KB-V1 cytotox
CCOC(=O)N1CCN(C(=O)C[C@@H]2C[C@@]3(C(=O)OCC)CCC=C3N(CCC3=CCCCC3)C2=O)CC1	?	18.7%	?	14.3%	i	?
COc1ccc(C)cc1Nc1nc(N)c2cc(OC)c(OC)cc2n1	23.1µM*	?	4.61µM*	18.4µM*	i	?
COc1ccc([N+](=O)[O-])cc1C1NN=C(c2ccccc2O)S1 (stereo not given)	3.26µM*	?	3.66µM*	?	i	i
COc1ccccc1N1CCN(C(=O)/C=C/c2ccc(C)cc2)CC1	13µM*	4.7%	?	6.6%	i	16.4µM*
CC1CCCN(C(=O)c2ccc3c(=O)n(C4CCCC4)c(=S)[nH]c3c2)C1 (stereo not given)	?	-2.4%	20.6µM*	0.8%	i	i
CCCS(=O)(=O)c1ncc(Cl)c(C(=O)Nc2c(C(=O)c3ccccc3)oc3ccccc23)n1	?	/	-2.9%	/	i	i
CC(Oc1ccc(Cl)cc1Cl)C(=O)N/N=C1\CCCc2ccccc21 (stereo not given)	25.9µM*	11.4%	?	6.0%	i	i
COCCn1nnnc1C(c1ccc(OC)cc1OC)N1CCN(c2ccccc2)CC1 (stereo not given)	-22.0%	2.0%	-19.9%	0.1%	i	?
CC(C)N(C)C1=CC(=O)C(N(C)C(C)C)=CC1=O	?	-5.5%	23.1µM*	2.5%	i	?
O=C(Cn1nc2c(cc1=O)CCCC2)NCc1ccc(Cl)cc1	18.4µM*	/	16.4µM*	/	/	/
Cc1c(=O)n(OCc2ccc(Cl)cc2)c2ccccc2[n+]1[O-]	6.51µM*	0.8%	-10.2%	0.0%	i	?
CCOC(=O)c1[nH]c(C)c(C(=O)Nc2ccc(C)c(C)c2)c1C	?	-13.6%	?	-25.8%	?	?
CCCCNC(=O)C[C@@H]1C[C@@]2(C(=O)OCC)CCCC=C2N(CCc2ccc(OC)c(OC)c2)C1=O	18.4µM*	3.0%	1.46µM*	19.1%	i	?
CC#CC[N+](C)(C)CCCCCCCCCC	1.84µM*	-27.0%	2.31µM*	?	5.8µM*	i
O=C(NCCN1C(=O)S/C(=C\c2cccnc2)C1=O)C1=NN(c2ccccc2)C(=O)CC1	23.1µM*	-1.7%	?	1.3%	i	i
CC(C)CNC(=O)c1cccc2c(-c3ccc(F)c(F)c3)coc12	?	-16.5%	?	-21.1%	i	i
COc1ccc(CCNC(=O)CNCCc2ccc(F)cc2)cc1	?	-4.3%	-18.7%	5.6%	i	i
COc1ccc(/C=C\c2onc(C)c2S(=O)(=O)N2CCC(C(=O)Nc3cccc(OC)c3)CC2)cc1	16.4µM*	/	14.6µM*	/	/	/
O=C(N/N=C1\CCc2ccccc21)c1ccncc1	-30.4%	-9.2%	3.3%	-9.4%	i	i
O=C(COC(=O)CCC1CCCC1)Nc1cccc(S(=O)(=O)N2CCOCC2)c1	-27.5%	-2.1%	-20.4%	10.8%	i	i
CC(C)(C)C(=O)N1CCN(c2ccc([N+](=O)[O-])cc2Cl)CC1	?	-3.9%	?	-3.3%	i	?
COc1cc(/C=C(\C#N)C(=O)Nc2ccc3c(c2)OCCO3)ccc1O	?	3.7%	?	2.1%	i	i
COc1ccc(N(CC(=O)NCc2ccc(F)cc2)S(=O)(=O)c2c(C)noc2C)cc1	?	-3.4%	?	5.3%	i	i
COc1ccc(S(=O)(=O)n2ccc(-c3ccc4c(c3)CCC(C)(C)O4)n2)cc1	?	-24.4%	?	?	i	11.6µM*
CC(C)(C)C1CCc2c(sc(NC(=O)c3cc(-c4ccc(F)cc4)on3)c2C#N)C1 (stereo not given)	-6.6%	/	-12.2%	/	i	i
SMILES	TDP1 cell noCPT	HT1080-NT tox	DT40 TDP1 CPT	HT1080 IDH1KD tx	KB-3-1 tox	KB-V1 cytotox
COCCCNC(=O)c1ccc(-n2c(-c3ccccc3)cc3c2CCC(C)C3)cc1 (stereo not given)	16.4µM*	/	?	/	/	/
COc1ccc(S(=O)(=O)N2CCN(C(=O)c3ccc(C)o3)CC2)cc1	?	-1.0%	-22.3%	0.8%	i	?
CC[C@H](C)[C@H](NC(=O)[C@H](C)NC(=O)[C@H](CC(N)=O)NC(=O)[C@H](CCCCN)NC(=O)[C@H](Cc1ccccc1)NC(=O)[C@H](CC(C)C)NC(=O)[C@@H](NC(=O)[C@@H](NC(=O)[C@H](CC(C)C)NC(=O)[C@@H]1CCCN1C(=O)[C@@H](NC(=O)[C@H](CCC(N)=O)NC(=O)[C@H](CO)NC(=O)[C@H](CCCCN)NC(=O)[C@H](CCC(=O)O)NC(=O)[C@H](CO)NC(=O)[C@@H](NC(=O)[C@H](CCSC)NC(=O)[C@H](Cc1ccccc1)NC(=O)CNC(=O)CNC(=O)[C@@H](N)Cc1ccc(O)cc1)[C@@H](C)O)[C@@H](C)O)C(C)C)[C@@H](C)O)C(=O)N[C@H](C(=O)N[C@@H](CCCCN)C(=O)N[C@@H](CC(N)=O)C(=O)N[C@@H](C)C(=O)N[C@@H](Cc1ccc(O)cc1)C(=O)N[C@@H](CCCCN)C(=O)N[C@@H](CCCCN)C(=O)NCC(=O)N[C@@H](CCC(=O)O)C(=O)O)[C@@H](C)CC	3.9%[4.12 µM]	/	-2.1%[4.12 µM]	/	/	/
COc1cccc(N(Cc2nnc3n2CCCCC3)C(=O)Nc2cccc(Cl)c2)c1	-18.8%	/	-23.2%	/	i	i
N=c1n(CCN2CCCCC2)c2ccccc2n1CC(O)c1cccc(Br)c1 (stereo not given)	16.4µM*	23.1µM*	14.6µM*	?	?	?
Cc1ccccc1OCCSc1nc2ccc(NC(=O)c3cccc(F)c3)cc2s1	11.6µM*	/	16.4µM*	/	i	i
COc1ccc(C(CNC(=O)c2ccc(S(=O)(=O)N(C)C)cc2)N(C)C)cc1 (stereo not given)	-17.6%	1.6%	-3.2%	-1.4%	i	?
Cc1cc(C)c2nc(N3CCCN(C(=O)c4ccco4)CC3)c(C#N)cc2c1	?	-2.8%	?	-3.7%	i	i
O=C(Nc1ccc2c(c1)OCO2)c1ccc2sc([C@@H]3O[C@H](CO)[C@H](O)[C@H](O)[C@H]3O)nc2c1	0.6%	-27.8%	?	-20.6%	i	i
C[C@@H]1CCC(=O)N(CC[C@H](Sc2ccccc2)c2ccccc2)CC1	12.6µM*	-0.5%	12.6µM*	-5.1%	i	?
CCOC(=O)C1CCCN(Cc2ccc(O)c(OC)c2)C1 (stereo not given)	-2.0%	-3.5%	-9.8%	-15.4%	i	i
CCCc1nc(SCC(=O)N2CCCc3ccccc32)c2c(=O)n(C)c(=O)n(C)c2n1	23.1µM*	1.9%	25.9µM*	2.2%	?	i
COc1ccc(C(=O)N2CCc3cc(OC)c(OC)cc3C2COc2ccc3c(C)cc(=O)oc3c2)c(OC)c1 (stereo not given)	-20.6%	/	1.7%	/	?	i
C#C[C@]1(O)CC[C@H]2[C@@H]3CCc4cc(OC)ccc4[C@H]3CC[C@@]21C	20.6µM*	16.7%	0.237µM*	-1.4%	i	i
Cc1ccc(O)c(NC(=S)NC(=O)CC(C)C)c1	?	-2.3%	-7.2%	2.7%	i	i
COC(C[C@H]1O[C@@H]1C(=O)COCc1ccccc1)OC	4.61µM*	-2.1%	4.11µM*	-10.7%	i	i
CS(=O)(=O)Nc1cccc(-c2ccc3ncnc(N4CCOCC4)c3c2)c1	13µM*	/	4.11µM*	/	/	/
Cc1ccc(C2(C)NC(=O)N(CC(=O)N(Cc3ccccc3)C(C)(C)C)C2=O)cc1 (stereo not given)	?	-3.6%	?	-19.6%	i	i
CN(C)S(=O)(=O)c1ccc(C(=O)OCn2nnc3ccccc3c2=O)cc1	?	4.1%	-23.1%	9.3%	i	i
Cc1ccc(C)c(N2CCN(c3ncccc3[N+](=O)[O-])CC2)c1	-25.8%	-27.5%	17.0%	-21.0%	i	i
O=C(O)c1ccc(CSc2nc(-c3ccccc3)cc(C(F)(F)F)n2)cc1	-17.4%	-0.9%	?	-18.6%	i	i
Cc1ccc(NC(=O)CNCc2ccc(Cl)cc2Cl)cc1S(=O)(=O)N(C)C	18.4µM*	-8.4%	?	-10.1%	?	13µM*
